Bioassay records as filed in PubChem.
Rows were chosen to be rich in hits. Some 8% of all compounds tested hit in one or more screens of this group.
KB-V1 cytotox: kills drug-selected multidrug resistant KB-V1 cells; KB-V1 MDR cells viability, CellTiter-Glo, 72 h; Potency, µM (titrated, usually from 46.1 µM), hits mostly cytotoxic; 400,000 tested, 3.4% active; AID 1347076; further: on the % scale 0 is the no-effect control and ±100 the full control effect; nearly all actives have a fitted effect of over 60% in size
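Cells of the MDR subline KB-V1 are plated, dosed with compound at multiple concentrations, and incubated 72 h at 37 degrees C; CellTiter-Glo is then added and luminescence read after 10 min.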
SW480 rereplic: DNA re-replication induction in SW480 cells. AID 624297. Potency, µM (doses to about 46.1 µM), inactives show at the highest dose re-replication activation, most hits filed as activators. 340,000 tested, 1.8% active. SW480 DNA re-replication, Hoechst DNA content imaging, 48 h; further: % of control where 0% means no effect; nearly all actives have a fitted effect of over 55% in size
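First, 250 cells per well were seeded. Next, compound or vehicle (23 nL) was pinned in, plates sat 48 hr at 37 C. Finally Hoechst was added for 40 min before fluorescence scanning.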
KB-3-1 tox: kills parental KB-3-1 adenocarcinoma cells. 400,000 tested, 1.4% active. Potency, µM (highest dose often 46.1 µM), most hits filed as cytotoxic. KB-3-1 viability, CellTiter-Glo ATP luminescence, 72 h; further: on the % scale 0 is the no-effect control and ±100 the full control effect; nearly all actives have a fitted effect of over 60% in size
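Multi-concentration cytotoxicity screen in KB-3-1 cells grown in DMEM lacking phenol red with 10% FBS. After 72 h at 37 °C with compound, ATP-dependent luminescence was recorded.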
HT1080 IDH1KD tx: HT-1080 IDH1 knockdown cell toxicity (counter line). HT-1080 IDH1 knockdown viability, ATP luminescence, 48 h. Potency, µM (doses to about 46.1 µM), for the others: at the top dose activity, negative = toxicity, actives largely listed as cytotoxic. 360,000 tested, 2% active. AID 686971;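 further: 0% = DMSO wells and -100% = cell-free medium wells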
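HT-1080-IDH1KD cells (IDH1 knocked down), 750/well in RPMI with 5% FBS, treated with compound 48 h at 37 degrees C. Viability by CellTiter-Glo luminescence, normalised to DMSO and no-cell wells; concentration-response curves classed.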
HT1080NT lethal: kills 2HG-producing HT-1080-NT fibrosarcoma cells | 360,000 tested, 1.6% active | Potency, µM (top dose mostly 46.1 µM), without a hit: top-dose activity, negative = less viability, actives largely listed as cytotoxic | HT-1080-NT fibrosarcoma viability, CellTiter-Glo ATP luminescence, 48 h;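 further: NT is the 2HG producing partner of a matched IDH1 knockdown line; 0% = DMSO-treated cells and -100% = media-only wells without cells; nearly all actives have a fitted effect of over 55% in size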
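Compounds were tested in concentration-response format on HT-1080-NT cells for 48 hours at 37 degrees C. Cell viability came from CellTiter-Glo luminescence; curves were classified by r2, response magnitude and activity.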
MCF10A rereplic: inducers of DNA re-replication in MCF 10A breast cells; Potency, µM (series often up to 46.1 µM), for inactives: at the highest dose activity, positive = re-replication, actives largely listed as activators; AID 624296; MCF 10A DNA re-replication, Hoechst nuclear intensity, 48 h; 350,000 tested, 2.9% active; further: % of control where 0% means no effect; nearly all actives have a fitted effect of over 50% in size
* marks the source's active call; other numbers are inactive results; i = inactive; ? = inconclusive; . = no result shown; ! = a repeat was not active. The call rests on the fitted dose curve; in most records, active means well fitted curve in the direction sought with a large enough effect; inconclusive means small, poorly fitted or top-dose-only effect, or another doubt; inactive means no such curve, though single readings can be large; an effect the other way counts as inactive or inconclusive. Potency means the concentration at half of the fitted maximal effect.

SMILES | KB-V1 cytotox | SW480 rereplic | KB-3-1 tox | HT1080 IDH1KD tx | HT1080NT lethal | MCF10A rereplic
Cc1ccccc1C1C=C(c2ccc(Cl)cc2)Nc2nnnn21 (stereo not given) | i | . | i | . | . | .
COc1cccc(CNc2nc3cc(-c4ccccc4CO)sc3c(=O)n2C)c1 | i | . | ? | ? | 29µM* | .
O=C1C(=O)c2ccc(-c3ccccc3)cc2-c2ccccc21 | 3.7µM* | 5.8µM* | 4.1µM* | 3.3µM* | 3.7µM* | ?
COc1ccc2c(c1)C(CC(=O)NN)CCC2 (stereo not given) | ? | 13µM* | 23µM* | 1.6µM* | 7.3µM* | 2.3µM*
CN(C)S(=O)(=O)c1ccc(NC(=O)C2CCCN(C(=O)c3ccc(Cl)cc3)C2)cc1 (stereo not given) | i | 4% | i | -2% | -3% | 10%
Cc1cccc(Nc2n[nH]c(C)c2[N+](=O)[O-])c1 | i | -3% | i | -20% | -29% | 0%
CCCCCNc1nc2c(-c3ccccc3)nnn2c2ccccc12 | i | . | i | . | . | .
COC(=O)c1ccc(C2NC(c3ccc4c(c3)OCO4)=CC(c3ccccc3O)N2)cc1 (stereo not given) | i | . | i | . | . | .
C=CCn1c(SCC(=O)Nc2sccc2C(N)=O)nc2ccc(Cl)cc2c1=O | ? | 2% | ? | ? | ? | 26%
O=C(COC(=O)c1c2c(nc3ccccc13)/C(=C\c1cccs1)CCC2)Nc1ccccc1 | 2.3µM* | 13µM* | 12µM* | -28% | -12% | ?
CC(C)CC(=O)Nc1ccnn1C1CCN(C(=O)c2ccc(F)cc2Cl)CC1 | i | -14% | i | 0% | -6% | -1%
CCOC(=O)C1=C(C)NC(SC)=C(C#N)C1CC(C)C (stereo not given) | 5.2µM* | 7.3µM* | 4.1µM* | 2.6µM* | 1.8µM* | ?
Cc1nc2ccccc2n1-c1nc(-c2ccco2)cc(C(F)(F)F)n1 | i | ? | i | 5.6µM* | 5.6µM* | ?
C=CCOc1ccc(/C=C2\SC(=Nc3cccnc3)NC2=O)cc1 | i | -69% | i | -8% | -18% | -4%
C=CCC[C@H](Cc1ccc(F)cc1)C(=O)OC[C@H](Cc1c[nH]c2ccccc12)NC(=O)[C@@H](CC=C)CC(=O)N[C@@H](CO)Cc1ccccc1 | i | -6% | ? | ? | ? | ?
CN(CC(=O)Nc1cccc(S(=O)(=O)N2CCCC2)c1)CC(=O)Nc1ccc(Cl)c(C(F)(F)F)c1 | i | ? | ? | 18µM* | 9.2µM* | ?
O=C(CCC1N=C2c3ccccc3N=C(SCC(=O)Nc3ccccc3F)N2C1=O)NCc1ccco1 (stereo not given) | i | . | i | . | . | .
CC1CN(CCCCOc2ccc(Cl)c3ccccc23)CC(C)O1 (stereo not given) | i | ? | i | ? | 21µM* | ?
COc1ccc(CN(C)CC(=O)Nc2sc3c(c2C#N)CCC3)cc1OC | i | 12µM* | i | -1% | -13% | ?
Cc1ccc(-n2cc(-c3ccccc3)c3c(=O)[nH]cnc32)cc1 | i | -7% | i | 1% | -4% | 23µM*
CCCCOc1ccccc1NC(=O)C=C(C)C | i | -9% | i | 11% | 0% | -3%
Cn1ccnc1C(O)c1ccccc1 (stereo not given) | i | 1% | i | -14% | -1% | 0%
CN(Cc1ccc(C#CCCO)cc1)CC1CCCN(CCc2ccc(Cl)cc2)C1 (stereo not given) | i | ? | i | ? | 26µM* | 25%
O=C(Cc1ccc(Cl)cc1)Nc1ccccc1Sc1ccccc1 | 23µM* | 6% | ? | -6% | -13% | ?
CC1=C(C(=O)Nc2ccccc2C)C(c2sccc2C)n2ncnc2N1 (stereo not given) | ? | . | i | . | . | .
SMILES | KB-V1 cytotox | SW480 rereplic | KB-3-1 tox | HT1080 IDH1KD tx | HT1080NT lethal | MCF10A rereplic
COc1ccc(C(=O)N/N=C/c2ccc(SC)cc2)cc1 | i | 5.2µM* | i | 15% | 13% | 6%
CCCCNC(=O)C[C@@H]1C[C@@]2(C(=O)OCC)CCCC=C2N(CCc2ccc(OC)c(OC)c2)C1=O | ? | . | i | 19% | 3% | .
CNc1ncc(C(=O)c2ccc(Br)cc2)s1 | ? | -4% | i | 2% | -15% | -1%
CC1CN(c2nn3c(=O)c4ccccc4nc3c3ccccc23)CC(C)O1 (stereo not given) | 21µM* | -15% | ? | 0% | -4% | -9%
Cc1ccc(NC(=O)[C@H](NC(=O)[C@@H]2Cc3ccccc3CN2)c2ccccc2)cc1 | i | -33% | i | 1% | -3% | 0%
O=C(Cn1ncc(Cl)c(Cl)c1=O)NC1CCS(=O)(=O)C1 (stereo not given) | i | ? | i | 2% | -5% | ?
COc1cc(/C=N/O)cc(Br)c1OCc1ccc(Cl)cc1 | i | ? | i | ? | ? | 18µM*
Cc1cc(C)cc(NS(=O)(=O)c2ccc3[nH]cc(C(=O)NCc4ccccc4Cl)c(=O)c3c2)c1 | i | . | ? | . | . | .
COc1cc(OC)nc(Nc2nc(C(C)N)cs2)n1 (stereo not given) | i | . | i | 15% | 16% | .
CCOc1ccc(-c2ccc(SC)nn2)cc1 | 12µM* | 5% | ? | 23µM* | 16µM* | -5%
CC(=O)Nc1cc(-c2ccc(N(C)C)cc2)cn2c(-c3ccc(F)c(Cl)c3)cnc12 | i | . | i | ? | ? | .
Cc1cccc(Cn2c(Sc3nc(C)cs3)nc3c2c(=O)[nH]c(=O)n3C)c1 | 4.1µM* | -8% | i | 2% | -1% | 0%
O=C(CSc1ncccc1-c1nc2ccccc2[nH]1)N1CCCCC1 | 5.2µM* | -2% | i | 4% | 4% | 2%
O=C1CC(N2CCN(C/C=C/c3ccccc3)CC2)C(=O)N1CCc1ccccc1 (stereo not given) | 12µM* | 1% | i | -24% | ? | ?
COc1ccccc1CN1CCCC(CNC(=O)c2cccc3ccccc23)C1 (stereo not given) | i | -6% | i | -8% | -21% | 4%
N#C/C(=C(/O)c1cccc(F)c1)c1nc2ccccc2s1 | 2.9µM* | -5% | 5.8µM* | -2% | -2% | 11%
CC(CS(=O)(=O)c1ccc2c(c1)NC(=O)CS2)C(=O)N1CCN(c2cccc(Cl)c2)CC1 (stereo not given) | i | 11% | 23µM* | -9% | -5% | 16%
CCOC(=O)c1c(C)n2c3c(cc(C)cc13)CCC2 | i | -5% | i | 1% | 14% | ?
COc1ccc(NCc2cc3ccc(OC)cc3n(CC(=O)Nc3ccc(C)c(C)c3)c2=O)cc1 | i | . | i | . | . | .
Cc1ccc(C(=O)NC(=C(Cl)Cl)S(=O)(=O)c2ccccc2)cc1 | 16µM* | -4% | i | ? | ? | 21µM*
